# Source: PubChem
# GRP78 ERSR act: inducers of ER stress response in human glioma cells. U87-MG GRP78 promoter luciferase reporter, 16 h. Potency, µM, inactives show at the highest dose activation, usual class: activators. 420,000 tested, 0.02% active; also: series mostly up to about 76 µM; % of control where 0% means no effect; nearly all actives have a fitted effect of over 35% in size
#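 Stably transfected U87-MG glioma cells carrying a GRP78-based luciferase sensor; 16 h compound incubation. Luminescence end-point read 10 min after Bright-Glo addition at room temperature.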
# ALOX12 inh: blocks human arachidonate 12S-lipoxygenase. purified 12hLO, xylenol orange hydroperoxide absorbance. Potency, µM (top dose mostly 108 µM), for inactives: at the highest dose activity change, negative = inhibition, actives largely listed as inhibitors. 580,000 tested, 1.1% active. AID 1671190; also: % is scaled to controls: 0 for no effect and ±100 for the full control effect
#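 Hydroperoxide product was detected by ferrous iron/xylenol orange as the 573 to 405 nm absorbance ratio. Arachidonic acid at 40 uM (final) was turned over for 30 min at room temperature by 150 nM human 12hLO, pH 7.0 Hepes buffer, after 15 min compound preincubation.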
# VDR inhibitor: vitamin D3 receptor (human) inhibition. 400,000 tested, 0.93% active. VDR-SRC2-3 peptide fluorescence polarization, 2 h. Potency, µM, for the others: max response, negative = inhibition, hits mostly inhibitors. P11473; also: % is scaled to controls: 0 for no effect and ±100 for the full control effect
# Target sequence (P11473 whole entry, looked up): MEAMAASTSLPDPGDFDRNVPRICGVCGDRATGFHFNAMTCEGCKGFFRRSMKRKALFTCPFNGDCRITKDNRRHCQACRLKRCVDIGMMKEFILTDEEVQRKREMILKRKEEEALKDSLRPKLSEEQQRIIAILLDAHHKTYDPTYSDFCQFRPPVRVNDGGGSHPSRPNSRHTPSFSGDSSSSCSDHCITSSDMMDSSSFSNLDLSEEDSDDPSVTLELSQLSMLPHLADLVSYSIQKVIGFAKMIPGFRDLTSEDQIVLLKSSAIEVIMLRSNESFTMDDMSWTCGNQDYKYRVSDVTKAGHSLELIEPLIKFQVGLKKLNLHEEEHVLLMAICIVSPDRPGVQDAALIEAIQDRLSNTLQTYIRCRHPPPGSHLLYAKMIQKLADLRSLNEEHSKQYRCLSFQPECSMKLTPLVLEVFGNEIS
#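 Signal is fluorescence polarization, reporting how far test compounds block the interaction of VDR with the SRC2-3 coregulator peptide after a 2 h room-temperature incubation.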
# G9a inh: G9a (human) methyltransferase inhibition | Potency, µM (series often up to 102 µM), without a hit: top-dose activity, negative = inhibition, actives largely listed as inhibitors | G9a H3K9 monomethylation, AlphaScreen, 2 h | 350,000 tested, 8.8% active | Q96KQ7 | AID 504332; also: % is scaled to controls: 0 for no effect and ±100 for the full control effect; nearly all actives have a fitted effect of over 75% in size
# Target sequence (Q96KQ7 913-1193 limits assumed): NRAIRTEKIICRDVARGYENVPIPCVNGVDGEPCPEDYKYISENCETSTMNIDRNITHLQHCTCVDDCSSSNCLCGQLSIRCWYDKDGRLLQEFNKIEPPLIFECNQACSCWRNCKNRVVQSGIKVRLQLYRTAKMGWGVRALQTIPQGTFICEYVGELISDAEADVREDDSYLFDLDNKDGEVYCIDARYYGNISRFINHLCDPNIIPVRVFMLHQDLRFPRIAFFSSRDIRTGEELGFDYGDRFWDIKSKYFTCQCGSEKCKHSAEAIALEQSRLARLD
#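 Step 1: enzyme (final 20 nM) with compound, 15 min RT. Step 2: substrate peptide 500 nM and SAM 20 uM, 2 h RT. Step 3: anti-H3K9me1 antibody and AlphaScreen beads, 10 min, then plate read.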
# Sfp PPTase inh: blocks B. subtilis Sfp PPTase activity; Potency, µM, without a hit: largest response in the series, negative = inhibition, usual class: inhibitors; 310,000 tested, 3.5% active; Biochemical Sfp PPTase activity, qHTS;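 also: the enzyme is Sfp with the accession as filed and its product quenches rhodamine fluorescence; 0% = enzyme reaction without inhibitor and -100% = no enzyme wells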
#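 Sfp 15 nM + cpd, 15 min RT; start w/ rhodamine-CoA 5 uM, BHQ-2-YbbR 12.5 uM (final); 50 mM Hepes pH 7.6, 10 mM MgCl2, 0.01% NP-40, 0.01% BSA; read 525/598 nm at 0 and 30 min.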
# The depositor's hits bear a star; i = inactive; ? = inconclusive; nt = not tested or not shown; ! = a repeat was not active; [ ] = dose if it differs, or a comment. This is one part of a sample in which hits are shown more often than they occur. Calls follow the shape of the dose curve; as a rule, active = well fitted curve in the direction sought with a large enough effect; inconclusive = small, poorly fitted or top-dose-only effect, or another doubt; inactive = no such curve, though single readings can be large; an effect the other way counts as inactive or inconclusive. Potency is read from the fitted curve at half-maximal effect.
SMILES,GRP78 ERSR act,ALOX12 inh,VDR inhibitor,G9a inh,Sfp PPTase inh
CC12CN3CC(C)(CN(C1)C3c1ccncc1)C2=O (stereo not drawn),-4%,i,-11%,9%[59 µM],-16%
Cn1ccnc1P(=S)(c1nccn1C)c1nccn1C,-5%,4%,-17%,3.5µM*,50µM*
CN1CCCC(C(=O)N2C3CCC2CN(Cc2cccnc2)C3)C1 (stereo not drawn),nt,2%[6.33 µM],nt,nt,nt
CCOC(=O)c1c(C)n(Cc2ccccc2)c2ccc(OC(C)=O)cc12,nt,-1%,nt,nt,nt
CN1CCN(C(=O)Cc2c[nH]c3ncc(-c4ccoc4)cc23)CC1,nt,16%[176 µM],nt,nt,nt
O=C1NCCOCCN[C@@H]2CCCC[C@H]12,nt,48%,nt,nt,nt
COCC(=O)N1CCC2(CC1)C(=O)Nc1cc(Oc3cccc(N(C)C)c3)c(OC)cc12,nt,-2%[176 µM],nt,nt,nt
Cc1ccc(S(=O)(=O)NP(=O)(Oc2ccccc2)Oc2ccccc2)cc1,-1%,?,25%,56µM*,22%
Oc1cc2c(cc1O)[C@H]1c3ccccc3CN[C@@H]1CC2,-8%,nt,nt,2.5µM*,32µM*
CN(C)C(=O)Oc1ccc(Cl)c2cccnc12,-1%,-4%,7%,-5%[59 µM],24%
CC(=NCCc1ccccc1)c1c(O)n(C)c(=O)n(C)c1=O,-8%,?,3%,-6%[59 µM],15%
C=CCSC1=N/C(=C\c2cc(OC)c3c(c2)OCO3)C(=O)S1,-2%,64%,-5%,17%[59 µM],18µM*
O=C1NC(=O)N(Cc2ccc(F)cc2)C(=O)/C1=C\c1ccc([N+](=O)[O-])s1,-5%,?,?,6.3µM*,40µM*
Cn1nc(C(=O)NCC2(C)CCOCC2)c2ccccc21,nt,39%,nt,nt,nt
CCn1c(O)c(/C=N/NC(=O)c2ccccc2)c(=O)[nH]c1=S,3%,0%,-12%,-7%,31%
CC(C)NC(=O)[C@H]1CN2CC[C@H]1C[C@@H]2Cn1cc(CO)nn1,nt,10%[176 µM],nt,nt,nt
Cc1nn(C2CCOC(C)(C)C2)c2c1C(c1ccc(OC(C)C)cc1)SCC(=O)N2 (stereo not drawn),-5%,0%,79µM*,8%[12.7 µM],-25%
COc1cc(CN2CCN(C(=O)COc3ccc4ccccc4c3)CC2)cc(OC)c1O,nt,1.6µM*,nt,nt,nt
CN1CCN(C(=O)Cc2c[nH]c3ncc(-c4ccsc4)cc23)CC1,nt,12%[176 µM],nt,nt,nt
C/C(=N\NC(=S)Nc1ccccc1)c1c(O)n(C)c(=O)n(C)c1=O,9%,-8%,?,1.3µM*,28µM*
O=C(CN1CCOCC1)c1cccc2ccccc12,1%,?,-20%,3.2µM*,40µM*
CCCCn1c(NS(=O)(=O)c2ccc(C)cc2)c(C(=O)OCC)c2nc3ccccc3nc21,0%,-11%,?,-10%[59 µM],0%
COc1cc(OC)c(OC)cc1CN1CCN(C(=O)COc2ccc3ccccc3c2)CC1,-1%,?,-3%,10µM*,-21%
COc1ccc(-c2cc([C@H]3CN4CC[C@H]3C[C@@H]4CNC(=O)Nc3cccc4ccccc34)n(C)n2)cc1OC,nt,0%,nt,nt,nt
Cc1ccc(OCC(=O)N2CCN(Cc3ccc([N+](=O)[O-])cc3)CC2)cc1,-1%,-30%,-18%,-131%[59 µM],89µM*
SMILES,GRP78 ERSR act,ALOX12 inh,VDR inhibitor,G9a inh,Sfp PPTase inh
Cc1o[nH]c(=O)c1C[C@@H](N)C(=O)O,-4%,243%,-22%,nt,79µM*!
COc1ccc(N2C(=O)NC(=O)/C(=C\c3cn(CC(=O)N4CCOCC4)c4ccccc34)C2=O)c(OC)c1,-4%,210%,?,?,-1%
CC(C)(O)C=CC(=O)[C@](C)(O)[C@H]1[C@H](O)C[C@]2(C)[C@@H]3CC=C4[C@@H](C=C(O)C(=O)C4(C)C)[C@]3(C)C(=O)C[C@@]12C,nt,2%[57.4 µM],nt,nt,nt
C/C(O)=C1\C(=O)[C@@H]2[C@H]3c4c[nH]c5cccc(c45)C[C@H]3C(C)(C)N2C1=O,-4%,?,?,25µM*!,56µM*
Cc1ccc(-c2nc(CS(=O)CC(=O)NC3CCCC(C)C3C)c(C)o2)cc1 (stereo not drawn),-2%,-7%,-1%,35µM*,13%
COc1ccc(CN2C(=O)CC(=O)NC2=S)cc1,-7%,45µM*,14%,71µM*,?
CCC(=NCc1ccc2c(c1)OCO2)c1c(O)n(C)c(=O)n(C)c1=O,-8%,?,12%,?,9%
CC12CC[C@H]3[C@@H](CCC4(O)CC(O)CCC34/C=N/O)C1(O)CCC2C1=CC(=O)OC1 (stereo partly drawn),nt,7%,nt,nt,nt
COc1ccc(OC)c(S(=O)(=O)NC[C@H]2C[C@@H]3CCN2C[C@@H]3c2cc(-c3ccc(F)cc3)nn2C)c1,nt,50%,nt,nt,nt
O=C1CC(=O)N(c2cccc(C(F)(F)F)c2)C(=O)N1,-2%,-1%,?,21%,-20%
Nc1c(C(=O)NCCCc2ccccc2)c2nc3ccccc3nc2n1Cc1cccs1,3%,?,79µM*,84%[59 µM],-12%
CC(C)CN[C@H]1[C@H](O)[C@H](O)C[C@@H]1c1ccccc1,nt,19%[176 µM],nt,nt,nt
Fc1ccccc1CNCCc1ccc2c(c1)OCO2,11%,?,-6%,40µM*,9%
C1=C(c2ccccc2)CCNC1,-6%,-3%,-8%,nt,5%
NS(=O)(=O)c1cc(C(=O)OCC(=O)Nc2ccc3[nH]c(=O)[nH]c3c2)ccc1Cl,-5%,-28%,-16%,1.4µM*,nt
CC(C)(C)OC(=O)NNC(=S)NC1CCCCC1,-3%,-2%,21%,25µM*,11%
CN1C(=O)C(=Cc2ccc(OCC(=O)Nc3ccccc3)cc2)C(=O)N(C)C1=O,-2%,nt,?,nt,50µM*
C=CCN1CCN(C(=O)Cc2ccc(F)cc2)CC1,nt,-1%,nt,nt,nt
COc1ccc(C(=O)NC[C@H]2C[C@@H]3CCN2C[C@@H]3c2cc(C3CCCCC3)nn2C)cc1,nt,10%,nt,nt,nt
O=C1NC(=S)N(Cc2ccco2)C(=O)/C1=C\c1cccs1,nt,nt,nt,3.2µM*,20µM*
N#Cc1cccc(NC(=O)NC[C@H]2C[C@@H]3CCN2C[C@@H]3CN2CCCCC2)c1,nt,4%[176 µM],nt,nt,nt
CC(C)c1ccc(N2C(=O)NC(=O)/C(=C\c3cnc(-c4ccccc4)nc3)C2=O)cc1,0%,?,-22%,?,45µM*
c1cnc(N2CCC3(CCNCC3)CC2)nc1,-3%,?,?,-4%[12.7 µM],?
O=[N+]([O-])/C(Cl)=C1\NCCN1Cc1ccc(Cl)nc1,-3%,6%,-2%,3%,12%
COc1ccc(OC)c(-n2c(O)c(/C=C3\C(C)=Nc4ccccc43)c(=O)[nH]c2=O)c1,0%,?,-1%,50µM*,5%
O=C(NCc1ccco1)[C@H]1CN2CCC1C[C@@H]2Cn1cc(CO)nn1 (stereo partly drawn),nt,0%[176 µM],nt,nt,nt
CC(C)C12CN3CC(C(C)C)(CN(C1)C3c1ccccn1)C2=O (stereo not drawn),-2%,32%,5%,0.4µM*,nt
